From PubChem BioAssay (Tox21)
Several values for one entry are separate records, joined by “and”; a condition that tells them apart may be missing. Identical values can stand only once. Inconclusive results are not listed. Some compounds were tested as several samples or in several runs, with calls that do not always agree. Activity calls are given as the source filed them. Unless noted, the call rests on the fitted dose curve; in most records, active means well fitted curve in the direction sought with a large enough effect in the repeat runs; inconclusive means weak or mixed curves; inactive means no such curve, though single readings can be large; an effect the other way counts as inactive or inconclusive.

What was measured:
[1] = molecular target: Retinoic acid receptor RXR-alpha (Homo sapiens) (UniProt P19793); test: qHTS assay to identify small molecule agonists of the RXR signaling pathway (AID 1159527; calls by dose curve; further: nearly all actives have a fitted effect of over 35% in size; further: potency means the concentration at half of the fitted maximal effect)
In short: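 Compounds in DMSO were added to RXR-alpha-UAS-bla HEK 293T cells kept in 2% charcoal-stripped serum, and incubated 16 hr at 37 C with 5% CO2. Reporter signal came from a 2 hr B/G FRET substrate step.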

[2] = qHTS assay to identify small molecule agonists of the RXR signaling pathway - cell viability counter screen (AID 1159529);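 further: HEK 293T cells carrying an RXR-alpha UAS beta-lactamase reporter; series mostly up to about 77 µM; nearly all actives have a fitted effect of over 50% in size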
In short: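 Counter screen: CellTiter-Glo luminescence. Cells: RXR-alpha-UAS-bla HEK 293T. Medium: 2% charcoal-stripped FBS. Treatment: 16 h, 37 C. Reagent incubation: 30 min, RT.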

[3] = qHTS assay to identify small molecule antagonists of the retinoid acid receptor (RAR) signaling pathway - cell viability counter screen (AID 1159551); further: nearly all actives have a fitted effect of over 35% in size
In short: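 Seed C3RL4 cells; next day add compound, then retinol to 1 uM final; incubate 6 h at 37 C; add CellTiter-Glo; read luminescence after 30 min at RT.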

[4] = qHTS assay to identify small molecule antagonists of the estrogen related receptor (ERR) signaling pathway from Tox21 library - cell viability counter screen (AID 1224834); further: nearly all actives have a fitted effect of over 30% in size; further: potency means the concentration at half of the fitted maximal effect
In short: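 CellTiter-Fluor fluorescence measured; ERR cells; 17.5 h compound incubation at 37 C; 30 min reagent step.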

[5] = molecular target: Luciferin 4-monooxygenase (Photinus pyralis) (UniProt P08659); test: qHTS assay to identify small molecule inhibitors of firefly luciferase (AID 1224835); further: nearly all actives have a fitted effect of over 25% in size; further: potency means the concentration at half of the fitted maximal effect
In short: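 Inhibition of purified Photinus luciferase is measured by luminescence. Substrate levels (D-luciferin, ATP) sit at their KM values. Each compound is tested in a concentration series.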

[6] = qHTS assay to identify small molecule agonists of the constitutive androstane receptor (CAR) signaling pathway - cell viability counter screen (AID 1224836); further: series mostly up to about 92 µM; nearly all actives have a fitted effect of over 45% in size
In short: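 Double-stable HepG2 hepatoma cells (hCAR plus CYP2B6-2.2kb) are treated for 23 h at 37 C with test compounds in 15-point concentration series. PK11195 at 0.75 uM final is co-added. Cell viability is quantified by CellTiter-Fluor.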

[7] = qHTS assay to identify small molecule antagonists of the constitutive androstane receptor (CAR) signaling pathway - cell viability counter screen (AID 1224837); further: series mostly up to about 92 µM; nearly all actives have a fitted effect of over 45% in size
In short: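 Using CellTiter-Fluor, viability is scored in HepG2 cells stably carrying hCAR and a 2.2kb CYP2B6 reporter after 23 hr compound exposure across 15 concentrations, with CITCO present at 50 nM.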

[8] = molecular target: Nuclear receptor subfamily 1 group I member 3 (Homo sapiens) (UniProt Q14994); test: qHTS assay to identify small molecule antagonists of the constitutive androstane receptor (CAR) signaling pathway (AID 1224838);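 further: HepG2 cells stably expressing hCAR with CYP2B6 luciferase reporter stimulated by CITCO; nearly all actives have a fitted effect of over 40% in size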
In short: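 Reporter luminescence was quantified after 24 h exposure of hCAR/CYP2B6-2.2kb double-stable HepG2 cells to compounds at 15 concentrations in the presence of 50 nM CITCO final.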

[9] = molecular target: Nuclear receptor subfamily 1 group I member 3 (Homo sapiens) (UniProt Q14994); test: qHTS assay to identify small molecule agonists of the constitutive androstane receptor (CAR) signaling pathway (AID 1224839); further: nearly all actives have a fitted effect of over 15% in size; further: potency means the concentration at half of the fitted maximal effect
In short: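 Readout: firefly luciferase luminescence via ONE-Glo. System: HepG2 double-stable for hCAR and CYP2B6-2.2kb. Conditions: 15-point compound titration, PK11195 at 0.75 uM final, 24 h incubation.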

[10] = qHTS assay to identify small molecule antagonists of the estrogen related receptor signaling pathway with the pleiotropic PPARgamma coactivator (PGC) from Tox21 10K library - cell viability counter screen (AID 1224840; active means well fitted cell-killing curve with a large enough effect in the repeat runs, not every such curve was filed as active; further: nearly all actives have a fitted effect of over 40% in size; further: potency means the concentration at half of the fitted maximal effect)
In short: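 Here the PGC/ERR cells serve as a cytotoxicity control: they are exposed to compounds for 17.5 hours at 37 C, and live-cell signal is quantified using CellTiter-Fluor fluorescence.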

[11] = qHTS assay to identify small molecule antagonists of the retinoic acid receptor (RAR) signaling pathway (AID 1159552; further: nearly all actives have a fitted effect of over 50% in size)
In short: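 Antagonism of retinol-induced RARE reporter activity was measured in C3RL4 cells. Exposure to compounds and 1 uM final retinol lasted 6 hr at 37 C, with luminescence as endpoint.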

[12] = qHTS assay to identify small molecule agonists of the retinoic acid receptor (RAR) signaling pathway (AID 1159553); further: potency means the concentration at half of the fitted maximal effect
In short: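 Activation of retinol signaling was monitored via a RARE luciferase reporter in C3RL4 cells. After 6 hr compound treatment at 37 C, detection reagent was added for 30 min at room temperature before luminescence reading.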

[13] = qHTS assay to identify small molecule antagonists of the estrogen related receptor signaling pathway with the pleiotropic PPARgamma coactivator (PGC) from Tox21 10K library (AID 1224841; call rule not given here; further: actives are mostly falling curves and most rising ones were filed inactive; nearly all actives have a fitted effect of over 50% in size; further: potency means the concentration at half of the fitted maximal effect)
In short: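 Each well held 2,000 PGC/ERR cells, pre-incubated six hours (37 C, 5% CO2). Test substances in DMSO were added by pin tool and left for 18 h at 37 C before luciferase detection by One-Glo.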

[14] = qHTS assay to identify small molecule agonists of the estrogen related receptor signaling pathway with the pleiotropic PPARgamma coactivator (PGC) from Tox21 10K library (AID 1224842); further: nearly all actives have a fitted effect of over 15% in size
In short: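 Luminescence from One-Glo (30 min, room temperature) measured after PGC/ERR cells had 18 h at 37 C with pinned compound (23 nL in DMSO). Cells had been seeded at 2,000 per well and pre-incubated 6 h.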

Measured: Potency

Chain of Nuclear receptor subfamily 1 group I member 3 (Homo sapiens) (Q14994 whole entry, looked up): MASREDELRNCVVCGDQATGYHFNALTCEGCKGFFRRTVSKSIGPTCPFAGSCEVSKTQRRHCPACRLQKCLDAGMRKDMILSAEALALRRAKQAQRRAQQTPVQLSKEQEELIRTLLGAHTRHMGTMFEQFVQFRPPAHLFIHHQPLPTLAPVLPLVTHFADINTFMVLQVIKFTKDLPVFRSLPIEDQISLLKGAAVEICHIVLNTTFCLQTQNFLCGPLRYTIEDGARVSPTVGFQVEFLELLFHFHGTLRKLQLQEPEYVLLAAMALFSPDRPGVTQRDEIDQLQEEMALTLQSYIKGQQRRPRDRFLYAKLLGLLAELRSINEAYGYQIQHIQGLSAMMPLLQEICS
Chain of Luciferin 4-monooxygenase (Photinus pyralis) (P08659 whole entry, looked up): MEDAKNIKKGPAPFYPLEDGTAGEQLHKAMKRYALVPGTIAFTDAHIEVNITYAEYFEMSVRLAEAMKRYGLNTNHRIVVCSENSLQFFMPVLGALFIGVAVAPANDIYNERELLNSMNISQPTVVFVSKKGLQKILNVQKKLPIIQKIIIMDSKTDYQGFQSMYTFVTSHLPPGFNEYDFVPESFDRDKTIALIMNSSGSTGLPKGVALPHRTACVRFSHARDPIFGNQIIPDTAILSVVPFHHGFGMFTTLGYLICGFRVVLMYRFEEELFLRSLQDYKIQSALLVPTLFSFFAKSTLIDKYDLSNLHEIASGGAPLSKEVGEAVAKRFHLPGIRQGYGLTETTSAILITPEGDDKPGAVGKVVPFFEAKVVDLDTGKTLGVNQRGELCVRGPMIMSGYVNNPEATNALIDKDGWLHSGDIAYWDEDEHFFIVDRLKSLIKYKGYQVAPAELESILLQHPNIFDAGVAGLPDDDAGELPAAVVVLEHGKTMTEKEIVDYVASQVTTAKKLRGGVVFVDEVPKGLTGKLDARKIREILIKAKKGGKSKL
Chain of Retinoic acid receptor RXR-alpha (Homo sapiens) (P19793 whole entry, looked up): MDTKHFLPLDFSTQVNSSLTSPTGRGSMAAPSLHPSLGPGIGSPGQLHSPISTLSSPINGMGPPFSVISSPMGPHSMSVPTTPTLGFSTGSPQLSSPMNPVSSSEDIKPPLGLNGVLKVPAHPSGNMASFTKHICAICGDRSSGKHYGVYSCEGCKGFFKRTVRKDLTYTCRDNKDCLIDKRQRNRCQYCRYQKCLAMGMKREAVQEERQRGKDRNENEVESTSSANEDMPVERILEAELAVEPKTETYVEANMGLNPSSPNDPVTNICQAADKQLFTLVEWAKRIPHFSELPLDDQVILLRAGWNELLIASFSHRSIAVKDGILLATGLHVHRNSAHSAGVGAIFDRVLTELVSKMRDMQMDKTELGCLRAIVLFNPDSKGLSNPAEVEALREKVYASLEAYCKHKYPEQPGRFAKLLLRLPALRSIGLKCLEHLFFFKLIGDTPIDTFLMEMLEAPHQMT

CC(C)CCCCCCOC(=O)c1ccccc1C(=O)OCCCCCCC(C)C
not listed: [11] | [12] | [13] | [14]
inactive: all other assays above

O=S(=O)(O)OOS(=O)(=O)O
inactive: [1] | [2] | [3] | [4] | [5] | [6] | [7] | [10]

CNC(=O)O/N=C(\SC)C(=O)N(C)C
not listed: [7]
inactive: all other assays above

CNC(=O)O/N=C/C(C)(C)S(C)(=O)=O
not listed: [3] | [13] | [14]
inactive: all other assays above

Cc1cccc(C)c1N
not listed: [8] | [9] | [13] | [14]
inactive: all other assays above

CN(C)C(=O)Cl
not listed: [7]
inactive: all other assays above

CSc1nnc(C(C)(C)C)c(=O)n1N
not listed: [7] | [13] | [14]
inactive: all other assays above

N#Cc1cccc(C#N)c1
not listed: [13] | [14]
inactive: all other assays above

Nc1ccc([As](=O)(O)O)cc1
not listed: [11] | [12] | [13] | [14]
inactive: all other assays above

O=[N+]([O-])c1ccc(Cl)c(Cl)c1
not listed: [7]
inactive: all other assays above

CCCCC(CC)C(=O)Cl (stereo unspecified)
not listed: [13] | [14]
inactive: all other assays above

NNc1ccccc1
active: [9] 48 µM and 68.5 µM
not listed: [4] | [11] | [12] | [13] | [14]
inactive: all other assays above

OC[C@@H](O)[C@H]1O[C@@H]2O[C@H](C(Cl)(Cl)Cl)O[C@@H]2[C@H]1O
inactive: all assays above

CNc1cnn(-c2cccc(C(F)(F)F)c2)c(=O)c1Cl
active: [12] 4.17 µM and 5.45 µM | [5] 34.3 µM and 39.9 µM | [9] 16.6 µM and 24.3 µM
not listed: [7] | [13] | [14]
inactive: all other assays above

OCc1ccco1
inactive and 5.49 µM (active): [1]
not listed: [7] | [11] | [12]
inactive: all other assays above

Oc1c(Br)cc(Br)cc1Br
not listed: [7] | [13] | [14]
inactive: all other assays above

C=C(C)C(=O)OCC(CC)CCCC (stereo unspecified)
31.2 µM (active) and inactive: [13]
39.3 µM (active) and inactive: [10]
55.5 µM (active) and inactive: [4]
not listed: [8] | [9]
inactive: all other assays above

[N-]=[N+]=CC(=O)OC[C@H](N)C(=O)O
not listed: [8] | [9]
inactive: all other assays above

CNC(=O)Oc1cccc2ccccc12
61.1 µM (active) and inactive: [9]
not listed: [7] | [13] | [14]
inactive: all other assays above

O=C(O)CCCc1ccc(N(CCCl)CCCl)cc1
inactive: [1] | [2] | [3] | [4] | [5] | [6] | [7] | [10]

c1ccc2c(c1)CCCC2
not listed: [7] | [11] | [12] | [13] | [14]
inactive: all other assays above

COS(=O)(=O)OC
not listed: [8] | [9] | [13] | [14]
inactive: all other assays above
